# In PubChem BioAssay (NCI):
# About 83,000 compounds went through this panel and 20% of them were active in at least one assay; those are over-represented in the sample as a whole.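 How to read the values: 0–100, growth inhibition (40 = 60% inhibited); 0, no net growth; -100 to 0, cell death (-40 = 40% of starting cells died; -100 = all dead).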 Values without a mark were called inactive. Calls of active or inactive are those of the source. The calls were made as follows: active = growth percent below 10; inactive = the rest.
# Key:
# Assay in all cases: NCI-60 one-dose screen, 48 h (100 = growth as untreated, 0 = no growth, -100 = all killed)
# [1] = test system: NCI-H23 lung; settings: 10 µM unless noted
# [2] = test system: NCI-H226 lung; settings: 10 µM unless noted
# [3] = test system: NCI-H322M lung; settings: 10 µM unless noted
# [4] = test system: NCI-H460 lung; settings: 10 µM unless noted
# [5] = test system: HOP-92 NSCLC; settings: 10 µM
# [6] = test system: NCI-H522 lung; settings: 10 µM
# [7] = test system: A549/ATCC NSCLC; settings: 10 µM unless noted
# [8] = test system: 786-0 renal; settings: 10 µM unless noted
# [9] = test system: COLO 205 colon; settings: 10 µM unless noted
SMILES,growth [1],growth [2],growth [3],growth [4],growth [5],growth [6],growth [7],growth [8],growth [9]
CC(C)(C)c1ccc([I+]c2ccc(C(C)(C)C)cc2)cc1,-13.7% (active),23.8%,55.8%,4.98% (active),-9.02% (active),7.79% (active),39.9%,16.8%,-42.1% (active)
CCOP1(=O)CC(C)=C(Cl)C(P(=O)(O)O)C1 (configuration not stated),93.3%,99.9%,108%,114%,89.1%,89.7%,94.8%,–,110%
CCC(C)C1NC(=O)C(CC(C)C)NC(=O)C(C)NC(=O)C(C(C)C)NC(=O)C(CCCCN)NC(=O)C(CC(C)C)NC(=O)C(C(C)C)NC(=O)[C@H](C)NC(=O)C(C(C)CC)NC(=O)C(CCCN=C(N)N)NC(=O)C(CCCCN)NC(=O)C(CCCN=C(N)N)NC(=O)C(CCCCN)NC(=O)C([C@H](C)CC)NC(=O)C(CCCCN)NC1=O (some centres not stated),8.22% (active),44.9%,64.9%,4.91% (active),-21.8% (active),-5.53% (active),22.3%,10.5%,-73% (active)
COc1ccc(NC(=O)/C=C(C)/C=C/C=C(C)/C=C/C2=C(C)CCCC2(C)C)cc1,93.4%,78.2%,90.8%,30.6%,62%,51.7%,39.9%,–,33%
COc1ccc(-n2nnnc2-c2cn[nH]c2C(F)(F)F)cc1,128%,91%,105%,110%,91.8%,79.3%,104%,106%,96.8%
CCOC(=O)c1c2c(cn1Cc1ccccc1)-c1oncc1CC2,106%,79.4%,92.8%,112%,61.8%,99%,95.1%,83.9%,123%
CC(=O)NNC(=O)c1sc(NC(C)=O)nc1C,98.2%,93.1%,121%,108%,57.4%,139%,104%,122%,108%
CC1Cc2cc(F)ccc2-n2cccc21 (configuration not stated),98.5%,154%,100%,98.7%,73.8%,101%,104%,111%,94.6%
CC(=O)OC1CC2C3CCC4C[C@@H](NC(=O)C=C(C)C)CC[C@]4(C)C3CC[C@]2(C)[C@H]1C(C)N(C)C (some centres not stated),40.6%,30.5%,-2.28% (active),-39.9% (active),-36.2% (active),61.2%,11.6%,–,-84% (active)
CCOC(=O)C1=C(c2ccccc2)NC(=O)NC1CN1C(=O)c2ccccc2C1=O (configuration not stated),93.9%,105%,118%,105%,72.9%,108%,127%,102%,116%
O=C(Nc1cccc2[nH]c(C(F)(F)F)nc12)c1ccc(F)cc1,83.7%,86.1%,101%,55%,-9.1% (active),51.3%,72.8%,91.9%,95.1%
NC(N)=N/N=C/c1cccc(Br)c1,97.6%,88.7%,91.2%,104%,88.9%,100%,98.8%,94.2%,90.2%
COC(=O)C(C)[C@H]1CC[C@@H]2[C@]1(C)CC=C1[C@]23C=C[C@]2(C[C@@H](OC(C)=O)CC[C@]12C)C(C(=O)OC)C3C(=O)OC (some centres not stated),92.3%,89.8%,102%,101%,83.5%,96.8%,91.5%,105%,98.8%
CCCC(=O)NNc1[nH]c(-c2ccc(OC)cc2)cc1C(=O)OCC,95.4%,104%,35.2%,120%,72.9%,91.1%,110%,96.6%,1.42% (active)
O=C(/C=C1\C(=O)N(Cc2ccc([N+](=O)[O-])cc2)c2ccccc21)c1ccc(OCCN2CCCC2)cc1,69.2%,78.5%,66.2%,91.4%,46.2%,38.5%,93.4%,69.7%,81%
CCCCCCCCC1OC1CCCCCCCC(=O)O (configuration not stated),100%,92%,102%,99.1%,87.8%,97.7%,91.9%,100%,105%
CCOc1ccc2nc3ccc(Cl)cc3nc2c1,65.4%,81.3%,96.6%,95.9%,73.9%,76.9%,94.9%,81.1%,114%
[2H]c1nc(=Nc2cc(NC(=O)C=C)c(N(C)CCN(C)C)cc2OC)[nH]c(-c2cn(C([2H])([2H])[2H])c3ccccc23)c1[2H],60.3%,75.2%,2.1% (active),57.3%,22.9%,13.3%,40.6%,48.7%,29.4%
NNC(=S)N1N=C(c2cc3ccccc3o2)CC1c1c[nH]c2ccccc12 (configuration not stated),56.4%,69.7%,39.6%,24.7%,50.1%,42.6%,48.4%,22%,52.2%
COC1=CC(c2ccc[nH]2)=N/C1=C\c1[nH]c(C)c(C(=O)CCCCC(=O)NC(C)(C)C)c1C,40.6%,37.3%,45.7%,5.36% (active),3% (active),-28.1% (active),11.4%,–,44.4%
CC(=O)Nc1nc(C)c(C(=O)NN)s1,103%,92.1%,96%,115%,3.84% (active),97.5%,101%,93%,108%
O=[N+]([O-])c1ccc(-c2ncc(-c3ccc(O)cc3O)[nH]2)cc1,105%,102%,116%,109%,88.5%,124%,44.9%,–,112%
Cc1[nH]n(C(=S)Nc2nc3cc(Cl)c(F)cc3s2)c(=O)c1N=Nc1ccc(F)c(Cl)c1,97.4%,95.7%,119%,106%,71.2%,123%,40.1%,–,109%
Cn1c2c(cc(S(=O)(=O)c3ccccc3)c1=O)CCc1c-2cnn1-c1ccc(Cl)cc1,69.7%,-14.8% (active),38.9%,20.3%,-34.2% (active),-11.3% (active),8.48% (active),–,77.5%
CC/C(=N\Nc1nc2ccccc2n1C)c1ccccn1,7.14% (active),-0.758% (active),21%,1.28% (active),29.2%,18.7%,2.95% (active),2.44% (active),21.9%
O=C(N/N=C\c1ccc(Cl)cc1)C(=O)N/N=C\c1ccc(Cl)cc1,102%,110%,92.9%,103%,92.3%,101%,102%,91.2%,97%
CCC1(CC)C(OC)NC(Br)=C(C#N)C1(C#N)C(N)=O (configuration not stated),99.1%,114%,118%,115%,77.3%,98%,114%,94.3%,126%
COc1ccc(/C=C/C(=O)/C=C/c2cc3ccccc3[nH]c2=O)cc1,70.4%,90.9%,109%,92.7%,89.8%,48.8%,51.3%,93.1%,55.8%
O=C(/C=C1\C(=O)N(Cc2ccc([N+](=O)[O-])cc2)c2ccccc21)c1ccc(OCCN2CCCCC2)cc1,-10.4% (active),-41.1% (active),49.2%,39%,-74.5% (active),-75% (active),48.2%,-88.1% (active),-49.5% (active)
O=C1OC(c2ccc(-c3ccccc3)cc2)=C/C1=C/c1c2ccccc2cc2ccccc12,99.4%,78.5%,113%,94.5%,79.2%,109%,25.8%,–,101%
